# Measured values reported in PubChem BioAssay (EPA / NIEHS).
# Calls of active or inactive are those of the source. The calls were made as follows: active = hit-call score of the fitted dose curve at least 0.9, where 1 is the maximum; inactive = score below 0.9.
# Legend:
# [1] = APR_HepG2_StressKinase_1hr: Apredica 1-hour HepG2 Assay for Stress Kinase (AID 2282906); conditions: HepG2 stress kinase (phospho-c-Jun) imaging, actives raise or lower the signal
# In short: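 High-content imaging of phospho-c-Jun immunostaining (with Hoechst nuclear identification) after a 1 h exposure of HepG2 cells to 10 concentrations from 0.39 to 200 uM, final DMSO 0.5%. Fitted bidirectionally against DMSO.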
# [2] = APR_HepG2_NuclearSize_24hr: Apredica 24-hour HepG2 Assay for Nuclear Size (AID 2282907); conditions: high-content imaging, actives raise or lower the signal
# In short: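 Nuclear size from Hoechst 33342-stained, formaldehyde-fixed HepG2 nuclei imaged by high-content microscopy, after 24 h dosing at ten concentrations from 0.39 to 200 uM in 0.5% DMSO; gain or loss relative to DMSO baseline.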
# [3] = APR_HepG2_CellLoss_24hr: Apredica 24-hour HepG2 Assay for Cell Loss (AID 2282908); conditions: high-content imaging;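 as to AC50: fit in both directions so a hit may be cell loss or gain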
# In short: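 Nuclei stained with Hoechst 33342 after formaldehyde fixation (3.7%) were imaged at 20x to count cells. Exposure lasted 24 hr, at ten concentrations from 0.39 to 200 uM in duplicate, with 0.5% v/v DMSO. Fit bidirectional, relative to DMSO.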
# [4] = APR_HepG2_MicrotubuleCSK_24hr: Apredica 24-hour HepG2 Assay for Microtubule CSK Stabilty (AID 2282909); conditions: HepG2 microtubule cytoskeleton imaging, actives raise or lower the signal
# In short: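 Fixed HepG2 cells were stained for alpha-tubulin and imaged after 24 hr exposure to ten concentrations spanning 0.39–200 uM in 0.5% DMSO. Signal change was fitted in both directions relative to DMSO; taxol was the positive control.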
# [5] = APR_HepG2_MitoticArrest_24hr: Apredica 24-hour HepG2 Assay for Mitotic Arrest (AID 2282910); conditions: high-content imaging, actives raise or lower the signal
# In short: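 Treatment lasted 24 hr in the human HepG2 line at 0.39–200 uM, solvent held at 0.5% DMSO. Fixed cells were stained with Hoechst 33342 and anti-phospho-histone H3, imaged at 20x, and analysed by gain- or loss-of-signal fitting against DMSO.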
# [6] = APR_HepG2_MitoMembPot_24hr: Apredica 24-hour HepG2 Assay for Mitochondrial Membrane Potential (AID 2282911); conditions: imaging, actives raise or lower the signal
# In short: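 Cells are dosed for 24 hr across 0.39 to 200 uM with solvent held at 0.5% DMSO. They are then stained with 250 nM MitoTracker Red CMXRos for 30 min, fixed in 3.7% formaldehyde and imaged.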
# [7] = APR_HepG2_MitoMass_24hr: Apredica 24-hour HepG2 Assay for Mitochondrial Mass (AID 2282912); conditions: high-content imaging, actives raise or lower the signal
# In short: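 Endpoint is MitoTracker Red CMXRos (250 nM, 30 min, pre-fixation) intensity from 20x high-content imaging, nuclei located by Hoechst. Human HepG2 cells received ten concentrations from 0.39 to 200 uM in 0.5% DMSO for 24 hr, duplicate wells. Bidirectional fit relative to DMSO.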
# [8] = APR_HepG2_p53Act_24hr: Apredica 24-hour HepG2 Assay for p53 Activation (AID 2282913); conditions: high-content imaging, actives raise or lower the signal;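 also: p53 protein immunofluorescence averaged per cell in HepG2 with Hoechst nuclei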
# In short: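 Human HepG2 liver cells; 24 hr cpd treatment, 0.39–200 uM, 0.5% DMSO final. Fixed in 3.7% formaldehyde, permeabilized with 0.5% Triton X-100, stained with anti-p53/Cy5 plus Hoechst 33342. Six images per well at 20x; gain or loss vs DMSO.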
# [9] = APR_HepG2_CellCycleArrest_72hr: Apredica 72-hour HepG2 Assay for Cell Cycle Arrest (AID 2282914); conditions: high-content imaging, actives raise or lower the signal
# In short: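 Read-out is Hoechst-stained nuclear DNA content measured by automated fluorescence imaging (20x, six images per well), fitted in both directions relative to DMSO. Human HepG2 liver cells received 0.39–200 uM compound for 72 hr at 0.5% v/v DMSO.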
# [10] = APR_HepG2_CellLoss_72hr: Apredica 72-hour HepG2 Assay for Cell Loss (AID 2282915); conditions: high-content imaging
# In short: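 HepG2 cells were exposed for 72 hr to compounds at 0.39–200 uM (ten concentrations, duplicate) in 0.5% v/v final DMSO. Nuclei were stained with Hoechst 33342 after 3.7% formaldehyde fixation, imaged at 20x, and counted; fits bidirectional versus DMSO.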
# [11] = APR_HepG2_P-H2AX_72hr: Apredica 72-hour HepG2 Assay for H2AX Phosphorylation (AID 2282916); conditions: imaging, actives raise or lower the signal;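 also: phospho-histone H2A.x immunostain intensity per cell marking DNA damage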
# In short: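 Phospho-histone H2A.x immunofluorescence, multiplexed with Hoechst and c-Jun, quantified by high-content imaging. Compounds applied to HepG2 for 72 h across ten concentrations (0.39–200 uM, 0.5% DMSO), in duplicate; DMSO baseline.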
# [12] = APR_HepG2_MitoMembPot_72hr: Apredica 72-hour HepG2 Assay for Mitochondrial Membrane Potential (AID 2282917); conditions: imaging, actives raise or lower the signal
# In short: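 HepG2 cells exposed 72 h to compounds at 0.39–200 uM (0.5% v/v DMSO, duplicates); MitoTracker Red CMXRos 250 nM loaded 30 min before 3.7% formaldehyde fixation, imaged by HCS fluorescence. Bidirectional fit versus DMSO.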
# [13] = APR_HepG2_MitoticArrest_72hr: Apredica 72-hour HepG2 Assay for Mitotic Arrest (AID 2282918); conditions: high-content imaging, actives raise or lower the signal
# In short: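 Read-out is phospho-histone H3 immunofluorescence with Hoechst nuclear segmentation, imaged at 20x. Human HepG2 liver cells received ten concentrations (0.39–200 uM, final DMSO 0.5% v/v) for 72 hr before fixation. Gain or loss of signal was fitted relative to DMSO.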
# [14] = APR_HepG2_MicrotubuleCSK_72hr: Apredica 72-hour HepG2 Assay for Microtubule CSK Stabilty (AID 2282919); conditions: HepG2 microtubule cytoskeleton, high-content imaging, actives raise or lower the signal
# In short: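 Ten-point dosing (0.39–200 uM, 0.5% DMSO) of HepG2 for 72 hr, with taxol as the cytoskeletal positive control. The cells were formaldehyde-fixed and then stained with alpha-tubulin/Cy5 and Hoechst. Imaging at 20x used a −2 um Z offset for tubulin.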
# [15] = APR_HepG2_StressKinase_72hr: Apredica 72-hour HepG2 Assay for Stress Kinase (AID 2282921); conditions: HepG2 stress kinase (phospho-c-Jun) imaging, actives raise or lower the signal
# In short: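 Stress kinase signal is phospho-c-Jun immunofluorescence (1:500 primary, Cy3 secondary) in fixed, permeabilized human HepG2 cells imaged at 20x. Exposure lasted 72 hr over ten concentrations from 0.39 to 200 uM, 0.5% DMSO, in duplicate. Bidirectional fit versus DMSO.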
# [16] = APR_HepG2_StressKinase_24hr: Apredica 24-hour HepG2 Assay for Stress Kinase (AID 2282922); conditions: HepG2 stress kinase (phospho-c-Jun) imaging, actives raise or lower the signal
# In short: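 After 24 hr compound treatment (up to 200 uM, final DMSO 0.5% v/v), HepG2 cells are fixed and multiplex-labeled; phospho-c-Jun intensity is captured by high-content fluorescence imaging and analyzed relative to DMSO.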
# [17] = APR_HepG2_p53Act_72hr: Apredica 72-hour HepG2 Assay for p53 Activation (AID 2282923); conditions: high-content imaging, actives raise or lower the signal;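 also: average cellular p53 protein immunofluorescence intensity in HepG2 cells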
# In short: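 After 72 h with compound (ten points, 0.39 to 200 uM, final DMSO 0.5% v/v), fixed HepG2 cells were labelled with sheep anti-p53 and Hoechst 33342 and imaged; gain or loss versus DMSO scored.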
# [18] = APR_HepG2_MitoMass_72hr: Apredica 72-hour HepG2 Assay for Mitochondrial Mass (AID 2282924); conditions: high-content imaging, actives raise or lower the signal;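 also: MitoTracker Red CMXRos stain intensity per cell imaged as mitochondrial mass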
# In short: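 Steps: treat HepG2 72 hr (0.39–200 uM, duplicate wells); load MitoTracker Red CMXRos, 250 nM, 30 min; fix with 3.7% formaldehyde, permeabilise with 0.5% Triton X-100; capture images, nuclei via Hoechst 33342; fit bidirectionally against DMSO.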
# [19] = APR_HepG2_NuclearSize_72hr: Apredica 72-hour HepG2 Assay for Nuclear Size (AID 2282925); conditions: high-content imaging, actives raise or lower the signal
# In short: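 Compounds (0.39–200 uM, final DMSO 0.5%) were applied to HepG2 for 72 hr. Cells were then formaldehyde-fixed, permeabilized and labelled with Hoechst 33342. Nuclear diameter was quantified from six images per well.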
# [20] = APR_HepG2_P-H2AX_24hr: Apredica 24-hour HepG2 Assay for H2AX Phosphorylation (AID 2282920); conditions: high-content imaging, actives raise or lower the signal
# In short: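 HepG2, 24 hr, cpd 0.39–200 uM (10 conc, duplicate), DMSO 0.5% v/v final. Fix 3.7% formaldehyde, Triton X-100 permeabilize, anti-phospho-H2A.x 1:200 + Hoechst 2 ug/mL. Imaged, bidirectional fit vs DMSO.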
compound,measurement,setting,value
CCCCOC(=O)[C@@H](C)Oc1ccc(Oc2ccc(C(F)(F)F)cn2)cc1,outcome,[1],inactive
same,outcome,[2],inactive
same,outcome,[3],inactive
same,outcome,[4],inactive
same,outcome,[5],inactive
same,outcome,[6],inactive
same,outcome,[7],inactive
same,outcome,[8],inactive
same,outcome,[9],inactive
same,outcome,[10],inactive
same,outcome,[11],inactive
same,outcome,[12],inactive
same,outcome,[13],inactive
same,outcome,[14],inactive
same,outcome,[15],inactive
same,outcome,[16],inactive
same,outcome,[17],inactive
same,outcome,[18],inactive
same,outcome,[19],inactive
N#CSCSc1nc2ccccc2s1,AC50,[1],33.3 µM (active)
same,outcome,[2],inactive
same,AC50,[3],42.9 µM (active)
same,outcome,[4],inactive
same,outcome,[5],inactive
same,outcome,[6],inactive
same,outcome,[7],inactive
same,outcome,[9],inactive
same,AC50,[10],10 µM (active)
same,outcome,[11],inactive
same,AC50,[12],25.2 µM (active)
same,outcome,[13],inactive
same,outcome,[14],inactive
same,outcome,[20],inactive
same,outcome,[15],inactive
same,outcome,[16],inactive
same,outcome,[18],inactive
same,outcome,[19],inactive
c1ccc(Nc2ccccc2)cc1,outcome,[1],inactive
same,outcome,[2],inactive
same,outcome,[3],inactive
same,outcome,[4],inactive
same,outcome,[5],inactive
same,outcome,[6],inactive
same,outcome,[7],inactive
same,outcome,[9],inactive
same,outcome,[10],inactive
same,outcome,[11],inactive
same,outcome,[12],inactive
same,outcome,[13],inactive
same,outcome,[14],inactive
same,outcome,[20],inactive
same,outcome,[15],inactive
same,outcome,[16],inactive
same,outcome,[17],inactive
same,outcome,[18],inactive
same,outcome,[19],inactive
CCNc1nc(N)nc(Cl)n1,outcome,[1],inactive
same,outcome,[2],inactive
same,outcome,[3],inactive
same,outcome,[4],inactive
same,outcome,[5],inactive
same,outcome,[6],inactive
same,outcome,[7],inactive
same,outcome,[8],inactive
same,outcome,[9],inactive
same,outcome,[10],inactive
same,outcome,[11],inactive
same,outcome,[12],inactive
same,outcome,[13],inactive
same,outcome,[14],inactive
same,outcome,[15],inactive
same,outcome,[16],inactive
same,outcome,[17],inactive
same,outcome,[18],inactive
same,outcome,[19],inactive
O=C(O)C1(C(=O)Nc2ccc(Cl)cc2Cl)CC1,outcome,[1],inactive
same,outcome,[2],inactive
same,outcome,[3],inactive
same,outcome,[4],inactive
same,outcome,[5],inactive
same,outcome,[6],inactive
same,outcome,[7],inactive
same,outcome,[9],inactive
same,outcome,[10],inactive
same,outcome,[11],inactive
same,outcome,[12],inactive
same,outcome,[13],inactive
same,outcome,[14],inactive
same,outcome,[20],inactive
same,outcome,[15],inactive
same,outcome,[16],inactive
same,outcome,[17],inactive
same,outcome,[18],inactive
same,outcome,[19],inactive
CCOC(=O)NCCOc1ccc(Oc2ccccc2)cc1,outcome,[1],inactive
same,outcome,[2],inactive
same,outcome,[3],inactive
same,outcome,[4],inactive
same,outcome,[5],inactive
same,AC50,[6],56.2 µM (active)
same,outcome,[7],inactive
same,outcome,[9],inactive
same,AC50,[10],52.8 µM (active)
same,outcome,[11],inactive
same,AC50,[12],78.2 µM (active)
same,outcome,[13],inactive
same,AC50,[14],79.4 µM (active)
same,outcome,[15],inactive
same,outcome,[16],inactive
same,outcome,[17],inactive
same,outcome,[18],inactive
same,outcome,[19],inactive
